The record followed here is PubChem BioAssay (EPA / NIEHS).

Records with an inconclusive call do not appear. Calls of active or inactive are those of the source. How the source made its calls: active means hit-call score of the fitted dose curve at least 0.9, where 1 is the maximum; inconclusive means response in the unintended direction; inactive means score below 0.9. Peptide text beside a SMILES is read from it.

This test can be described thus: ATG_XTT_Cytotoxicity: Cytotoxicity Assessment in the Attagene TRANS-FACTORIAL HepG2 Assay (AID 2283584). In a few lines: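 24 h chemical exposure of reporter-transfected HepG2; XTT signal loss vs DMSO indicates cytotoxicity.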
For the molecule `CCCCCCCOC(=O)c1ccc(O)cc1`, the molecule was classed as inactive. Take `N#CC1(N)CCCCC1`: the outcome was inactive. For the molecule `O=C(O)/C=C/c1ccccc1`, the result was inactive. The entry for `Oc1ccc(/C=C/c2cc(O)cc(O)c2)cc1` is “inactive”; for `CCN1CCCC1=O` it is “inactive”.

In the case of `CCCCCCCCCC(C)=O`, the outcome was inactive. In the case of `CC(C)(C)C1CCC(=O)CC1` it was “inactive”; in that of `N=C1C=CC(=C(c2ccc(N)cc2)c2ccc(N)cc2)C=C1`, “inactive”. On to `CC(C)(c1ccccc1)c1ccc(Nc2ccc(C(C)(C)c3ccccc3)cc2)cc1`, for which the outcome was inactive.

Regarding `CC(C)c1ccc(O)c(C(C)C)c1`, the call was inactive. In the case of `COC(=O)[C@H](Cc1ccccc1)NC(=O)[C@@H](N)CC(=O)O` (H-Asp-Phe-OMe) it was “inactive”. In the case of `CCCCNS(=O)(=O)c1ccccc1` it was “inactive”; in that of `C=C(C)OC(C)=O`, “inactive”; in that of `O=C(Cl)c1ccc(C(=O)Cl)cc1`, “inactive”. The entry for `COc1ccc(-c2coc3cc(O)cc(O)c3c2=O)cc1` is “inactive”; for `CC(=O)CCC=C(C)C` it is “inactive”; for `CC(C)CC(=O)OCc1ccccc1` it is “inactive”. Take `O=C(O)c1ccc2c(c1)C(=O)OC2=O`: the molecule was called inactive.

For the molecule `CC(CC(C)C)=NO`, the result was inactive. In the case of `CC1OC(=O)C(C)OC1=O` (stereo not given) it was “inactive”; in that of `O=C(Oc1ccccc1)c1ccccc1C(=O)Oc1ccccc1`, “inactive”; in that of `CCCCCCCCCCCCCC(=O)OC(C)C`, “inactive”. The entry for `N#Cc1ccc(C2CCCc3cncn32)cc1` (stereo not given) is “inactive”; for `CC1=C(O)C(=O)C(C)O1` (stereo not given) it is “inactive”; for `CC(C)c1cccc(C(C)C)c1N` it is “inactive”. In the case of `O=C(Nc1ccccc1)c1cc(Cl)ccc1O` it was “inactive”; in that of `CC(C)[N+](C)(CCOC(=O)C1c2ccccc2Oc2ccccc21)C(C)C`, “inactive”. Regarding `O=C(O)c1cc(O)c2ccccc2c1O`, the result was inactive. The entry for `O=C1CCCCCCCCCCCN1` is “inactive”; for `Fc1ccc(Br)cc1` it is “inactive”; for `c1ccc(Nc2cccc3ccccc23)cc1` it is “inactive”. The entry for `Oc1c(Cl)cc(Cl)c(Cl)c1Cl` is “inactive”. In the case of `CCCCC1C(=O)N(c2ccccc2)N(c2ccccc2)C1=O` it was “inactive”; in that of `CC(C)=CCCC(C)=CC#N`, “inactive”. In the case of `COc1ccc(C(=O)c2ccccc2)c(O)c1`, the outcome was inactive. In the case of `O=C(O[C@@H]1Cc2c(O)cc(O)cc2O[C@@H]1c1cc(O)c(O)c(O)c1)c1cc(O)c(O)c(O)c1` it was “inactive”. The entry for `c1ccc2c(c1)[nH]c1ccccc12` is “inactive”.

Consider `CCCCC(=O)O`, for which the result was inactive. In the case of `CC(C)OC(=O)c1ccccc1` it was “inactive”; in that of `C/C=C/C=C/CCCCCCCO`, “inactive”.
